Bioassay records from PubChem.
Sampled rows, rich in hits. Any-hit rate of the full collection: about 4%.
TRPM1 prom inh – inhibitors of MITF-dependent TRPM1 promoter reporter, primary screen, cell-based, SK-MEL-5, single point, luciferase | SK-MEL-5 TRPM1 promoter luciferase, 24 h | inhibition, % at 12.5 µM | AID 488899, 2010 | 0.83% of 330,000 active;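 active = mean inhibition across replicates of 60% or more, whatever share of single replicates reaches that level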
esBAF inh – Bmi1 luciferase reporter increase in mESCs, primary screen, esBAF inhibitor project, mouse ES cells, Bmi1 luciferase knock-in, single point; 24 h; 100% = twice the neutral-well signal; reporter increase, % at 12.5 µM; 2% of 350,000 active; AID 602393, 2012; in the data active = activation above about 40%;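 also: 0% = median of the plate's neutral control wells and 100% = double that signal; a rise in the Bmi1 reporter signal indicates esBAF inhibition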
PAX8 reporter – inhibitors of PAX8-driven TPO luciferase reporter, primary screen, RMG-I cells, single concentration | SteadyGlo, 24 h | inhibition, % at 12.6 µM | 1.2% of 360,000 active;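 active = mean replicate inhibition at least 60% with every replicate also reaching 60%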;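 also: luciferase light reporting Pax8 driven TPO promoter activity; plate controls were median of neutral control wells for no effect and mitoxantrone controls for full effect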
EWS-Fli block – EWS/Fli-driven NR0B1 reporter inhibitors, primary screen, A673 cells, NR0B1 luciferase, luminescence, MLPCN library | viability-normalised | 0.67% of 350,000 active | inhibition, % at 12.6 µM;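 active = mean inhibition of at least 50% after viability correction, with every replicate also passing that limit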;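 also: firefly luciferase signal divided by Alamar Blue viability fluorescence both relative to DMSO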
Wnt bcat act – Wnt/beta-catenin pathway activators, primary screen, cell-based, plate reader, single point | Wnt/beta-catenin reporter cell assay, activator | activation, % at 9.35 µM | 1.2% of 300,000 active; in the data active = activation above about 30%, passing the limit was not always enough;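 also: 0% = neutral control wells and 100% = positive control wells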
MITF TRPM1 HTS – activators of MITF-driven TRPM1 promoter reporter, primary screen, cell-based, SK-MEL-5, luciferase, single point; SK-MEL-5 TRPM1-promoter luciferase, 24 h; % of positive control, neutral wells = 0; activation, % at 12.5 µM; 0.75% of 300,000 active;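 active = mean activation of at least 80% with every replicate also reaching 80%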;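 also: 0% = neutral control wells and 100% = parthenolide positive control wells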
* = called active by the depositor; ? = inconclusive; · = no result given; ! = not confirmed by another sample.

SMILES | TRPM1 prom inh | esBAF inh | PAX8 reporter | EWS-Fli block | Wnt bcat act | MITF TRPM1 HTS
Nc1ncccc1OCc1cccc(C(F)(F)F)c1 | 2 | · | -4 | -6 | 0 | -1
Cc1ccccc1S(=O)(=O)N[C@H]1CC[C@H](CCNS(=O)(=O)c2cccc(F)c2)O[C@@H]1CO | · | 3 | 5 | 1 | · | ·
Cc1cccc(N2CCN(C(=O)c3ccncc3)CC2)c1C | 15 | 3 | 38 | · | -13 | -20
Cc1ccc2nc3c(c(N)c2c1)CCN3C | 8 | -3 | -24 | -18 | 0 | -8
Cc1nc(-c2ccccc2)nc2[nH]c(C(C)C)cc(=O)c12 | -4 | -5 | · | · | 68* | 5
CCCN1CCC(=NNc2ccc(S(=O)(=O)N(CC)CC)cc2[N+](=O)[O-])CC1 | 20 | · | 35 | 61* | -5 | -17
O=c1oc(-c2cccs2)nc2scc(-c3cccs3)c12 | -5 | 64* | · | · | 11 | ·
C[C@@H]1CN(C(=O)c2cc(COc3cccc(C(F)(F)F)c3)on2)C[C@H](C)O1 | -104 | 57* | -207 | -103 | 23 | 103*
COc1ccc(-c2cnc3c(c2)C(=O)N([C@@H](C)CO)C[C@H](C)[C@@H](CN(C)Cc2ccccc2)O3)cc1 | · | -2 | · | 10 | · | ·
O=C(C[C@@H]1C[C@H]2c3cc(NC(=O)Nc4ccc(C(F)(F)F)cc4)ccc3O[C@H]2[C@H](CO)O1)NCc1ccc(Cl)cc1 | · | -16 | 94* | 23 | · | ·
COc1cc(CN2C[C@@H]3N[C@H](C2)C3c2ccc(-c3ccccc3C)cc2)cc(OC)c1 (some centres undefined) | · | · | 73*! | 4 | · | ·
CCCCc1nnc(NC(=O)c2oc3ccccc3c2C)s1 | -40 | 63* | -38 | -45 | 3 | 37
CS(=O)(=O)Nc1cccc2cccnc12 | 12 | -11 | · | · | 2 | -13
Cn1c(=O)cc(OCCCC(=O)Nc2ccc3c(c2)OCCO3)c2ccccc21 | 1 | 1 | -5 | · | 64* | -2
COc1ccc(-c2cc(C(=O)Nc3cc(Cl)ccc3O)no2)cc1 | -107 | ? | -71 | -48 | 14 | 113*
COc1ccc(NC(=O)N(C)C[C@@H]2Oc3c(NS(=O)(=O)c4ccc(Cl)cc4)cccc3C(=O)N([C@@H](C)CO)C[C@@H]2C)cc1 | · | 4 | -1 | -5 | · | ·
O=C(NCC(c1ccco1)N1CCCC1)c1cc(=O)[nH]c2ccccc12 (centres undefined) | 12 | 0 | 7 | 4 | 58* | -12
COC(=O)c1cccc(NC(=O)Nc2ccc(Cl)cc2)c1 | -10 | 55 | -63 | 75* | 1 | ·
C[C@H]1CN([C@@H](C)CO)C(=O)CCCn2nncc2CO[C@H]1CN(C)Cc1ccc(Cl)c(Cl)c1 | · | 12 | · | 18 | · | ·
C[C@H](CO)N1C[C@H](C)[C@H](CN(C)C(=O)Nc2ccc(F)cc2)Oc2c(NS(=O)(=O)c3cn(C)cn3)cccc2C1=O | · | -9 | -32 | 14 | · | ·
CN1/C(=C/C(=O)c2nc(S(C)(=O)=O)ncc2Cl)C(C)(C)c2ccccc21 | 106* | · | · | · | · | -104
C[C@@H]1CN([C@@H](C)CO)C(=O)c2c(c3ccccc3n2C)-c2ccccc2CO[C@H]1CN(C)Cc1ccc(C(=O)O)cc1 | · | -3 | · | -4 | · | ·
CCCC(=O)Nc1ccc2c(c1)C(=O)N(C)C[C@@H](OC)[C@@H](C)CN(Cc1ccncc1)[C@H](C)CO2 | · | -4 | · | 3 | · | ·
